M1 antag = human CHRM1 antagonism | CHO-K1 hM1, Fluo-8 calcium fluorescence, ACh EC80 antagonist | 360,000 compounds, 1.3% hits | inhibition, % at 3 µM | AID 588852 | P11229;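 active means percent inhibition above its own plate's cutoff, namely the mean of that plate's compound wells plus 3 SD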;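 further: peak over basal fluorescence ratio during 140 s after agonist addition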
Target sequence (P11229 whole entry, looked up): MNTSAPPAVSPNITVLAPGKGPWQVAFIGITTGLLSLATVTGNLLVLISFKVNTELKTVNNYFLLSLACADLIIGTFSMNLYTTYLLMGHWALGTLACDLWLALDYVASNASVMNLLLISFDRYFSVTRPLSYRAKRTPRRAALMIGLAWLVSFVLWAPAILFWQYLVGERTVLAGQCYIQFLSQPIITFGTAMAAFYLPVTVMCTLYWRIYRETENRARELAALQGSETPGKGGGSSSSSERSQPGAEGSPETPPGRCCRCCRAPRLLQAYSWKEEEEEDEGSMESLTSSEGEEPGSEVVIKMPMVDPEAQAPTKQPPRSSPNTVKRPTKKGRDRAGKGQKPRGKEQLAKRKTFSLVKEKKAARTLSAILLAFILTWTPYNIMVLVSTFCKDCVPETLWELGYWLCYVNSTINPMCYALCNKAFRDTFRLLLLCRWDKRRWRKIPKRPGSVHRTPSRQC
M1 PAM parental = nonselective activator or artifact in parental CHO-K1 calcium assay. 360,000 compounds, 0.02% hits. AID 602247. activation, % at 3 µM. ATP EC20, Fluo-8 calcium fluorescence; 0% at ATP EC20, 100% at ATP max;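 active means activation above the run cutoff, the mean activation of all test compounds plus 3 SD, cut at about 40% in these data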;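 further: peak over basal fluorescence ratio in a 140 s read after ATP addition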
CHO-K1 Ca ag = counter-screen for M1 agonists: effect in parental CHO-K1 cells; Fluo-8 calcium fluorescence; scaled to maximal ATP response, vehicle zero; activation, % at 3 µM; 360,000 compounds, 0.48% hits; in the data active means activation above about 15%;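 further: untransfected CHO-K1 host cells lacking M1 receptor as counterscreen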
M1 PAM = potentiates human M1 receptor response to acetylcholine. P11229. CHO-K1 hM1, Fluo-8 calcium fluorescence, ACh EC20; 0% = ACh EC20, 100% = maximal ACh. activation, % at 3 µM. 360,000 compounds, 0.088% hits. AID 588819; in the data active means activation above about 19%, passing the limit was not always enough
CHO-K1 Ca antag = counter-screen for M1 antagonists: effect in parental CHO-K1 cells | ATP-induced calcium, Fluo-8 fluorescence | inhibition, % at 3 µM | 360,000 compounds, 0.6% hits | AID 602250;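 active means inhibition above a per-plate cutoff, the plate's mean sample inhibition plus 3 SD, cut at about 24% in these data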
M1 ag = human M1 muscarinic receptor agonism. activation, % at 3 µM. AID 588814. CHO-K1 hM1, Fluo-8 calcium fluorescence, agonist mode; 0% DMSO, 100% acetylcholine EC100. 360,000 compounds, 0.33% hits;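 active means activation above the run's mean compound activation plus 3 SD, cut at about 16% in these data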;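 further: peak over basal fluorescence ratio within a 140 s kinetic read after compound addition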
Of the large screens only hits and unclear results are named; the others gave an inactive call. This is a sample that favours compounds with a hit; in the whole collection about 2.3% have one here.

CCN1CCN(c2ccc(S(=O)(=O)N3CCOCC3)cc2NC(=O)c2ccccc2SC)CC1	M1 ag 24
O=C(NCc1cccs1)c1ccc(S(=O)(=O)N2CCOCC2)cc1	none
COc1cccc(-c2cnc(C(O)c3c(C)ccc4ccccc34)[nH]2)c1 (stereo not drawn)	CHO-K1 Ca ag 19.6
Cc1onc(-c2ccccc2)c1C(=O)NNC(=S)NC(=O)c1ccc(Cl)cc1Cl	CHO-K1 Ca ag 25.7, M1 ag 90.3
O=C1c2ccccc2[C@@H]2C[C@@H](O)[C@H](Nc3cccc4ccccc34)CCN12	M1 antag 25
Cc1ccc(CN2CCN(CCCn3cnc4c(OCc5ccccc5)ncnc43)CC2)cc1	M1 antag 46.8
COc1ccccc1NC(=O)Cn1nnc(-c2ccccc2NS(=O)(=O)c2ccccc2)n1	CHO-K1 Ca antag 28
CCC(C)c1c(O)nc(SCC(=O)N2CCOCC2)[nH]c1=O (stereo not drawn)	M1 PAM 24.6
Cc1csc(=O)n1CC(=O)OC(C)C(=O)Nc1ccc(N(C)C)cc1 (stereo not drawn)	none
COc1cccc(C2SCC(=O)N2c2ccc(Cl)cc2)c1OC (stereo not drawn)	M1 antag 51
Cc1nn(CCCC(=O)NCCCN2CCN(C)CC2)c(=O)c2c1sc1ccccc12	none
CCOC(=O)C1CCCN(C/C(O)=C(\C#N)c2nc(-c3ccc(Cl)cc3)cs2)C1 (stereo not drawn)	M1 ag 25.4
NC(COCc1ccccc1)c1csc(NC(=O)Nc2cccc(Cl)c2)n1 (stereo not drawn)	none
CC(C)(C)CC(C)(C)NC(=O)Nc1cccc([N+](=O)[O-])c1	M1 antag 32
CCOC(=O)N1CCN(CC(O)COc2ccc(OC)cc2C(C)(C)C)CC1 (stereo not drawn)	none
CCNC(=O)N(C)c1c(CC)nc2ccc(C(=O)Nc3cccc(OCC(=O)N(C)C)c3)cn12	M1 antag 32
CCOC(=O)Cc1csc(NC(=O)c2sc3nc4c(C)cc(C)cc4cc3c2N)n1	M1 antag 32
COc1cccc(NC(=S)NC(=O)Cc2ccc(Cl)cc2)c1	CHO-K1 Ca ag 23, M1 ag 37
O=C(COC(=O)c1cccnc1Cl)c1ccccc1	none
CC(C)(C)Cc1c(-c2ccc(Cl)cc2)nc2ccc(Cl)cn12	M1 antag 27.7
CCCNC(=O)C1(C)CCN(CCOc2ccc(Cl)cc2)C1 (stereo not drawn)	none
COc1cccc(CN(C)C(=O)C(CCSC)NS(=O)(=O)c2ccc3c(c2)OCCO3)c1OC (stereo not drawn)	M1 antag 30.2
CC1=C(C(=O)OC2CCCCCC2)C(c2ccc(C)o2)C2=C(CCCC2=O)N1 (stereo not drawn)	none
Cc1ccc(S(=O)(=O)N2C[C@H]3N(C(=O)OC(C)C)N(C(=O)OC(C)C)C[C@H](OC(=O)Nc4c(C)noc4C)[C@@]3(O)C2)cc1	none
O=C(NCC1CCCO1)C1CCN(C2CCN(CCCC3CCCC3)CC2)CC1 (stereo not drawn)	none
O=S1(=O)CCC(NC(=S)Nc2ccccc2)C1 (stereo not drawn)	M1 PAM 29
O=C(COc1ccc(S(=O)(=O)N2CCOCC2)cc1)NCCc1ccc(Cl)cc1	none
CC1(C(=O)NS(=O)(=O)c2cccc(Cl)c2)CCN1C(=O)c1ccccc1CCc1ccccc1 (stereo not drawn)	none
CCOC(=O)CSc1ncnc2c1sc1nc(N3CCOCC3)c3c(c12)CCCC3	CHO-K1 Ca antag 34
COCCN1C(=O)CCC1(C)C(=O)Nc1ccc2c(c1)OCCO2 (stereo not drawn)	none
OC(c1ccc(F)c(F)c1)c1nc(-c2cc(F)cc(F)c2)cs1 (stereo not drawn)	none
Cc1cc(SCn2nnc3ccccc3c2=O)nc2ccccc12	none
Cc1occc1C(=O)N1CCCC(CCC(=O)NCc2ccc(F)c(F)c2)C1 (stereo not drawn)	none
Cc1cccc(N(C(=O)Nc2ccc(Cl)cc2)C2=NCC(C)S2)n1 (stereo not drawn)	CHO-K1 Ca ag 15.2
CC(C)C(=O)Nc1nnc(NC(=S)Nc2ccccc2)s1	CHO-K1 Ca ag 19
COc1ccc(NS(=O)(=O)c2ccc(OCC(=O)N3CCCC3)cc2)cc1	CHO-K1 Ca ag 17
CN(C)N1C(N)=C(C#N)C(c2cccs2)C2=C1CCCC2=O (stereo not drawn)	none
CCCc1nnc(NC(=S)Nc2ccccc2)s1	none
CCC(C)c1c(O)nc(SCC(=O)N2CCCCC2)[nH]c1=O (stereo not drawn)	none
CC1(C(=O)NS(=O)(=O)c2ccc(F)cc2F)CCN1C(=O)Cc1ccc(Cl)cc1Cl (stereo not drawn)	CHO-K1 Ca antag 27.0
CCCOC(=O)c1cccc(Nc2nc(-c3cccnc3)nc3ccccc23)c1	M1 antag 34
CCOC(=O)CCCCCCCCC(=O)Nc1ccc(-n2[nH]c(=O)cc2C)cc1	M1 ag 20
CCCCNC(=O)C1CCN(Cc2ccc(OCc3ccccc3)c(OC)c2)CC1	none
Nc1ccc(S(=O)(=O)c2ccc(N3CCOCC3)c(N)c2)cc1	none
CC(=O)c1ccc(OCC(=O)Nc2cccc(S(=O)(=O)N3CCCC3)c2)cc1	M1 antag 31
COc1cccc(C(NC(C)=O)c2nc(-c3cccc(C#N)c3)cs2)c1 (stereo not drawn)	none
O=S(=O)(Nc1cccnc1)c1ccc(C2CCCCC2)cc1	M1 antag 26.9
Cc1ccc(-c2c[n+](CC(=O)OCc3ccccc3)c3n2CCC3)cc1	none
Cc1c(N=C(N)/N=C(\N)Nc2ccccc2)c(=O)n(-c2ccccc2)n1C	M1 antag 67
O=S(=O)(c1cccnc1)N1CCCC(Nc2ccc(F)c(F)c2)C1 (stereo not drawn)	none
CCCC(=O)c1ccc(N2CCN(C(=O)c3cccs3)CC2)c(F)c1	M1 antag 42.4, CHO-K1 Ca ag 15.2
COc1cccc(CCNC(=O)C2CCCN(c3ncnc4c3nc3n4CCCCC3)C2)c1OC (stereo not drawn)	none
CCCOC(=O)c1ccc(OCC(O)Cn2c(C)nc3ccccc32)cc1 (stereo not drawn)	M1 antag 40.2
COc1ccc(NC(=O)c2cc(C3CCCCN3C(=O)c3cc(OC)c(C)c(OC)c3)on2)c(C)c1 (stereo not drawn)	none
CCN(CC)C(=O)C1=C(C)N(CCCN2CCCC2=O)C(=O)C(CC(=O)NCCCCc2ccccc2)C1 (stereo not drawn)	none
CC1CC(=O)C2=C(C1)Nc1ncnn1C2c1ccccc1 (stereo not drawn)	CHO-K1 Ca antag 28.0
CCCn1c2ccc(C)cc2c2nnc(SCCN3CCCCC3)nc21	none
Cc1cc(C)cc(OCC(=O)NNC(=O)CC(C)c2ccccc2)c1 (stereo not drawn)	none
CCc1ccc(C(C)NC(=S)NCc2ccc(F)cc2)cc1 (stereo not drawn)	M1 antag 40.3
CC1CCC(C(O)(C(=O)c2ccccc2)c2ccccc2)C(=O)C1 (stereo not drawn)	none

Compound activity deposited in PubChem by The Scripps Research Institute Molecular Screening Center.
